Measured values: the supplement of paper PMC10849652
About 7,900 targets were measured; listed, in parts, are those with a hit and a random draw of the rest. About 0.6% of all pairs of compound and target were hits. A number with no mark means an inactive call.

Key:
Experiment in all cases: log2 fold change, soluble protein after heating vs DMSO (PISA); higher = thermal stabilisation; K562 cells, 10 uM, 30 min; active = over 0.2 and 3.5 SD of the protein, either way, in both replicates (recomputed)
[1] = compound: CS(=O)(=O)c1ccc(-c2cnc(N)c(C(=O)Nc3ccccc3)n2)cc1
Procedure, shortened: (§1)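 Soluble protein was quantified by TMTpro 16plex LC-MS/MS after channel sums were equalised. It was obtained as the supernatant after 21,000xg for 90 min from pooled aliquots of K562 cells (2×10^6 cells/mL, 10 μM compound, 30 min) heated for 3 min across 48°C-58°C and extracted in PBS with 0.5% NP-40 at 4°C. Thermal stability values are relative to control samples and come from duplicates. They are given as log2 fold changes.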

[2] = compound: C[C@@H](Oc1cc(-c2cnn(C3CCNCC3)c2)cnc1N)c1c(Cl)ccc(F)c1Cl [crizotinib]
Procedure, shortened: as §1

[3] = compound: C[C@@H]1COCCN1C2=NC(=NC(=C2)C3(CC3)S(=O)(=O)C)C4=C5C=CNC5=CC=C4
Procedure, shortened: as §1

[4] = compound: C[C@H](C1=CC=C(C=C1)C(=O)NC2=C3C=CNC3=NC=C2)N
Procedure, shortened: as §1

[5] = compound: C[C@H](Nc1ncnc2nc[nH]c12)c1cc2cccc(Cl)c2c(=O)n1-c1ccccc1 [duvelisib]
Procedure, shortened: as §1

[6] = compound: Cc1cc(Nc2cc(CN3CCOCC3)c3nc(C)c(Cc4ccc(Cl)cc4F)n3n2)n[nH]1 [gandotinib]
Procedure, shortened: as §1

[7] = compound: Cc1cc(Nc2cc(N3CCN(C)CC3)nc(Sc3ccc(NC(=O)C4CC4)cc3)n2)n[nH]1 [tozasertib]
Procedure, shortened: as §1

[8] = compound: Cc1cc(SCc2sc(-c3ccc(C(F)(F)F)cc3)nc2C)ccc1OCC(=O)O
Procedure, shortened: as §1

[9] = compound: Cc1ccc(-n2nc(C(C)(C)C)cc2NC(=O)Nc2ccc(OCCN3CCOCC3)c3ccccc23)cc1 [doramapimod]
Procedure, shortened: as §1

[10] = compound: Cc1ccc(C(=O)N(CCCN)[C@@H](c2nc3cc(Cl)ccc3c(=O)n2Cc2ccccc2)C(C)C)cc1 [ispinesib]
Procedure, shortened: as §1

[11] = compound: Cc1ccc(NC(=O)c2ccc(CN3CC[C@H](N(C)C)C3)c(C(F)(F)F)c2)cc1Nc1nccc(-c2cncnc2)n1 [bafetinib]
Procedure, shortened: as §1

[12] = compound: Cc1cccc(CC(=O)N2CCc3c2ccc(-c2cn(C)c4ncnc(N)c24)c3F)n1
Procedure, shortened: as §1

[13] = compound: Cc1cn(-c2cc(NC(=O)c3ccc(C)c(Nc4nccc(-c5cccnc5)n4)c3)cc(C(F)(F)F)c2)cn1 [nilotinib]
Procedure, shortened: as §1

[14] = compound: Cc1nc(Nc2n[nH]c3c2CN(C(=O)N[C@H](CN(C)C)c2ccccc2)C3(C)C)c2sccc2n1
Procedure, shortened: as §1

[15] = compound: Cc1nc(Nc2ncc(C(=O)Nc3c(C)cccc3Cl)s2)cc(N2CCN(CCO)CC2)n1 [dasatinib]
Procedure, shortened: as §1

[16] = compound: Cc1ncc(-c2ccnc(Nc3ccc(S(C)(=O)=O)cc3)n2)n1C(C)C
Procedure, shortened: as §1

[17] = compound: Cn1cc(-c2ccc3c(c2)CCN3C(=O)Cc2cccc(C(F)(F)F)c2)c2c(N)ncnc21
Procedure, shortened: as §1

[18] = compound: Cn1cc(-c2ccc3nnc(C(F)(F)c4ccc5ncccc5c4)n3n2)cn1
Procedure, shortened: as §1

[19] = compound: Cn1cncc1[C@@](N)(c1ccc(Cl)cc1)c1ccc2c(c1)c(-c1cccc(Cl)c1)cc(=O)n2C [tipifarnib]
Procedure, shortened: as §1

[20] = compound: FC(F)(F)c1ccc(/C=C/c2nc(COc3ccc(CCCCn4ccnn4)cc3)co2)cc1 [mubritinib]
Procedure, shortened: as §1

Sequence of UniProt P54136 (P54136 whole entry, looked up): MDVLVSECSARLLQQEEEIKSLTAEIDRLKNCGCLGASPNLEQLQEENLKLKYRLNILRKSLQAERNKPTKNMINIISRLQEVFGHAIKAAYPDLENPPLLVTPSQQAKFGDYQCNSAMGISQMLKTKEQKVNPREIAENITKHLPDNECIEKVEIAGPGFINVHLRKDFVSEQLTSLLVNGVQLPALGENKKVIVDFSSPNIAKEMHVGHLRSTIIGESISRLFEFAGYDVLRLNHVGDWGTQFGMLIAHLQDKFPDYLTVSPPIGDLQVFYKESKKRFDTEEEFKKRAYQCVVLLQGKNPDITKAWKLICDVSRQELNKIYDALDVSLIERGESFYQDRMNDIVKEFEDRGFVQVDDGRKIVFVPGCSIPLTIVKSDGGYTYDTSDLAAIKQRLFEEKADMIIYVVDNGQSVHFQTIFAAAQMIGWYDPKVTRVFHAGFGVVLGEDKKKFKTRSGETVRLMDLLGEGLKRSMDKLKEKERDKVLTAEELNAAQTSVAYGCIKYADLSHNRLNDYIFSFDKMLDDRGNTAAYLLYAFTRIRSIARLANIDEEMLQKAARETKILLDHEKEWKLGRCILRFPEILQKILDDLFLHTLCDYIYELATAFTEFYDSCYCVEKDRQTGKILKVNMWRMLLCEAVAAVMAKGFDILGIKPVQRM
Sequence of UniProt Q9H6H4 (Q9H6H4 whole entry, looked up): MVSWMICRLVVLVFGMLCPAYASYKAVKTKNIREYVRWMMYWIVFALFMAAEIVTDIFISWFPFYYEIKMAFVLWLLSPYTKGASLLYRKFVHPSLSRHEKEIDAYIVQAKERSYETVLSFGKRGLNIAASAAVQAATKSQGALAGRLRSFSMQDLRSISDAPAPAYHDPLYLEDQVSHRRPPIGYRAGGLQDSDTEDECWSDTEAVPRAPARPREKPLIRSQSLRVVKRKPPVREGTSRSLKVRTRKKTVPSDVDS
Sequence of UniProt P49756 (P49756 whole entry, looked up): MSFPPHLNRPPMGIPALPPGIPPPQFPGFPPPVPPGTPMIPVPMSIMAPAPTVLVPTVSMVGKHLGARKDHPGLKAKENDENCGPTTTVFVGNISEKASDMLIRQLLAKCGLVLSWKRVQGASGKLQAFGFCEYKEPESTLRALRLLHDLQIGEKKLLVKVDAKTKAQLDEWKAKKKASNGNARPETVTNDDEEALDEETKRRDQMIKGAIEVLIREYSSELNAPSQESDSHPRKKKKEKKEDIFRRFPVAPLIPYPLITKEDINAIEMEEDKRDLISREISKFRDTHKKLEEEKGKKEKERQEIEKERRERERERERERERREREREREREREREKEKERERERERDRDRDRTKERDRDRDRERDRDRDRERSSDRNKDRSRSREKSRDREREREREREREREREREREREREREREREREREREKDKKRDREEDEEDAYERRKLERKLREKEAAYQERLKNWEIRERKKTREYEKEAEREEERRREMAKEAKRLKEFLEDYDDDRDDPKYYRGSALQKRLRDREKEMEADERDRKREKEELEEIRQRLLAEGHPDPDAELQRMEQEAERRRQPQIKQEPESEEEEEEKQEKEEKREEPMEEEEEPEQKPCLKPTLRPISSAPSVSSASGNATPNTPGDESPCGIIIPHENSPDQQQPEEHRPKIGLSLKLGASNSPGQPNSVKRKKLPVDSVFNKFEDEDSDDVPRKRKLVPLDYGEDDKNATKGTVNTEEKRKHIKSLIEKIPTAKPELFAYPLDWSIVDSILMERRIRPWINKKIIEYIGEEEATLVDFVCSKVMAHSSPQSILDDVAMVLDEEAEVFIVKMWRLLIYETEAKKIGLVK
Sequence of UniProt O00767 (O00767 whole entry, looked up): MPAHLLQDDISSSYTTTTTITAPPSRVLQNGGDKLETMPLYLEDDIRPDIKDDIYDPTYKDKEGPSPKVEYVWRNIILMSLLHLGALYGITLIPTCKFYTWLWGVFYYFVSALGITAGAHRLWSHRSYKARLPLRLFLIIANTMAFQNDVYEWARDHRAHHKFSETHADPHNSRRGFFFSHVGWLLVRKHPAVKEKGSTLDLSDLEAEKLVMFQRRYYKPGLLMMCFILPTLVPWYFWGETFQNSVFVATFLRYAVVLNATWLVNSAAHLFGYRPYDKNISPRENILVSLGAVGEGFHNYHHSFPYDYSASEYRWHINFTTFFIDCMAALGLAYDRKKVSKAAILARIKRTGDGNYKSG
Sequence of UniProt Q96EV2 (Q96EV2 whole entry, looked up): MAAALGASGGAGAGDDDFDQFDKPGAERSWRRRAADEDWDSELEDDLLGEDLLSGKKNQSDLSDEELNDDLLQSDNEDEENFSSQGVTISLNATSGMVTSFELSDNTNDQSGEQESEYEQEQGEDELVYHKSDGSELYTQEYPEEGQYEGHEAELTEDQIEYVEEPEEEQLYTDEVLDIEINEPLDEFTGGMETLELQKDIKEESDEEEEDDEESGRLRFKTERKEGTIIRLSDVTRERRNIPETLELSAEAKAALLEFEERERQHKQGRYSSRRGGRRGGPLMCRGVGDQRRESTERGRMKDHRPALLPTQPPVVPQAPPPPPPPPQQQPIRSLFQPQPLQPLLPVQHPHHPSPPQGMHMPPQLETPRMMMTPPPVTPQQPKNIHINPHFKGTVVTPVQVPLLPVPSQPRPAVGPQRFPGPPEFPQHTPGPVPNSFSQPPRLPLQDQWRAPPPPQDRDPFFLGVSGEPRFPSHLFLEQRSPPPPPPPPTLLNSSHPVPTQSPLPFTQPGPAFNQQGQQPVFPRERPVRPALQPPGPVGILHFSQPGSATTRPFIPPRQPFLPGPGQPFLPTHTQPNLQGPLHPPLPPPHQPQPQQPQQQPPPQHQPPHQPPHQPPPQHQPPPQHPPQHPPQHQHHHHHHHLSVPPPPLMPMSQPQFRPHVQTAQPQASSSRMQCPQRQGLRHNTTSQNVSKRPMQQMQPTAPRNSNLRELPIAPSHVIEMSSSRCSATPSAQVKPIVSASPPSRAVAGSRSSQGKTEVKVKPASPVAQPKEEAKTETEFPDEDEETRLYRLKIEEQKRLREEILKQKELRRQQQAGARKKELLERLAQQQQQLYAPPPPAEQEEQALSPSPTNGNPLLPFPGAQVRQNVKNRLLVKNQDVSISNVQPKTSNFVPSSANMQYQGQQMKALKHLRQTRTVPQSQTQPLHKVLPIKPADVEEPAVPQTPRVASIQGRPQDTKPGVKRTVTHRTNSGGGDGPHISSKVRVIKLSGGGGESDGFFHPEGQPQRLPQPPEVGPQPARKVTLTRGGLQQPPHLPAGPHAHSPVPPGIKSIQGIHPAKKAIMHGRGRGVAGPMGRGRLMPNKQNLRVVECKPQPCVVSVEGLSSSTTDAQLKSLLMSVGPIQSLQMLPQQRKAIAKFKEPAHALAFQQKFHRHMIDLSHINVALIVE
Sequence of UniProt Q8NBN7 (Q8NBN7 whole entry, looked up): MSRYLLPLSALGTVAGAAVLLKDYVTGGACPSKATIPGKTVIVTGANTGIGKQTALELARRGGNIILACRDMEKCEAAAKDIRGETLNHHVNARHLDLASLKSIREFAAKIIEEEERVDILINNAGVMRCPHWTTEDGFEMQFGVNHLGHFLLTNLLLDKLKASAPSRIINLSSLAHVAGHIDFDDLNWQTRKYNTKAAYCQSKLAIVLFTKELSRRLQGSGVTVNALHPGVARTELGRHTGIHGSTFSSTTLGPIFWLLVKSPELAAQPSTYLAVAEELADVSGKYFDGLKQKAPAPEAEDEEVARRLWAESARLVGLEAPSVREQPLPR
Sequence of UniProt Q14493 (Q14493 whole entry, looked up): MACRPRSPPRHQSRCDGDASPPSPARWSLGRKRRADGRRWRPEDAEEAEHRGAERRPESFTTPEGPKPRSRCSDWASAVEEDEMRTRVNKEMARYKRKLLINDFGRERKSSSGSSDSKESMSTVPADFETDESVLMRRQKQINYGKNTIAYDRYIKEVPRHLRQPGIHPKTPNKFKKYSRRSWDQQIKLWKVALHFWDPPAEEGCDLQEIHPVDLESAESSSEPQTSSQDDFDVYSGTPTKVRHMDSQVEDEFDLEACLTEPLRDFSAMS
Sequence of UniProt Q9NX18 (Q9NX18 whole entry, looked up): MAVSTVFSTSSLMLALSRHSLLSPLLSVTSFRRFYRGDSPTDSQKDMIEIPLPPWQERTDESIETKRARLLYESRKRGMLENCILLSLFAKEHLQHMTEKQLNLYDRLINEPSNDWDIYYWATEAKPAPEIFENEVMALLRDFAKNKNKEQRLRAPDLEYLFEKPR

Target | log2 fold change [1] | log2 fold change [2] | log2 fold change [3] | log2 fold change [4] | log2 fold change [5] | log2 fold change [6] | log2 fold change [7] | log2 fold change [8] | log2 fold change [9] | log2 fold change [10] | log2 fold change [11] | log2 fold change [12] | log2 fold change [13] | log2 fold change [14] | log2 fold change [15] | log2 fold change [16] | log2 fold change [17] | log2 fold change [18] | log2 fold change [19] | log2 fold change [20]
SCD (UniProt O00767) | 0.024 | -0.2 | -0.06 | -0.068 | 0.007 | -0.061 | -0.07 | -0.119 | -0.028 | -0.319 | -0.153 | 0.109 | -0.063 | -0.007 | -0.026 | -0.019 | 0.013 | 0.034 | 0.075 | 0.019
RBM25 (UniProt P49756) | -0.071 | -0.052 | 0.09 | -0.01 | 0.037 | -0.166 | -0.012 | -0.074 | 0.057 | -0.049 | -0.067 | -0.066 | -0.012 | -0.03 | -0.049 | -0.129 | -0.044 | -0.096 | 0.068 | 0.049
REEP4 (UniProt Q9H6H4) | -0.015 | -0.148 | -0.027 | 0.02 | -0.013 | 0.001 | -0.111 | 0.02 | 0.06 | -0.275 (active) | 0.021 | 0.127 | -0.017 | -0.077 | -0.079 | 0.067 | -0.052 | -0.056 | -0.109 | -0.04
RBM33 (UniProt Q96EV2) | -0.01 | 0.058 | -0.063 | -0.077 | 0.016 | 0.03 | -0.019 | 0.043 | -0.022 | -0.085 | -0.055 | 0.012 | -0.036 | -0.143 | 0.013 | -0.11 | 0.024 | -0.013 | 0.085 | -0.004
RDH13 (UniProt Q8NBN7) | 0.04 | -0.231 | 0.161 | -0.019 | 0.082 | -0.08 | -0.101 | 0.029 | -0.037 | -0.322 (active) | -0.068 | -0.03 | 0.011 | -0.044 | -0.131 | 0.019 | 0.027 | 0.016 | 0.022 | -0.032
SLBP (UniProt Q14493) | -0.026 | -0.042 | 0.132 | 0.003 | -0.128 | -0.022 | -0.012 | 0.055 | 0.007 | -0.063 | 0.11 | -0.017 | -0.05 | -0.093 | 0.031 | -0.423 (active) | -0.042 | -0.033 | 0 | -0.023
SDHAF2 (UniProt Q9NX18) | -0.042 | -0.183 | 0.07 | -0.111 | 0.082 | 0.057 | 0.002 | -0.125 | -0.051 | 0.006 | -0.083 | 0.166 | -0.02 | 0.022 | 0.057 | -0.007 | 0.056 | 0.017 | 0.007 | 0.058
RARS (UniProt P54136) | -0.001 | -0.266 | -0.099 | 0.373 | -0.069 | 0.018 | -0.028 | 0.132 | 0.184 | -0.398 (active) | 0.04 | 0.069 | -0.057 | -0.021 | -0.071 | 0.053 | -0.08 | -0.125 | -0.117 | -0.116
